High-throughput results: PubChem BioAssay, several laboratories
LANA-H2B inh: blockers of LANA interaction with H2A/H2B – biochemical, FP readout, HTS, primary screen. Protein LANA1 (Human herpesvirus 8 type P (isolate GK18)), Q9QR71. cell-free LANA-H2A/H2B peptide, fluorescence polarization. inhibition, % (concentration not given with the values). 0.6% of 320,000 active; in the data active = inhibition mostly above about 10%, no sharp cut-off; inactive = mostly below about 6.7%
Target sequence (Q9QR71 whole entry, looked up): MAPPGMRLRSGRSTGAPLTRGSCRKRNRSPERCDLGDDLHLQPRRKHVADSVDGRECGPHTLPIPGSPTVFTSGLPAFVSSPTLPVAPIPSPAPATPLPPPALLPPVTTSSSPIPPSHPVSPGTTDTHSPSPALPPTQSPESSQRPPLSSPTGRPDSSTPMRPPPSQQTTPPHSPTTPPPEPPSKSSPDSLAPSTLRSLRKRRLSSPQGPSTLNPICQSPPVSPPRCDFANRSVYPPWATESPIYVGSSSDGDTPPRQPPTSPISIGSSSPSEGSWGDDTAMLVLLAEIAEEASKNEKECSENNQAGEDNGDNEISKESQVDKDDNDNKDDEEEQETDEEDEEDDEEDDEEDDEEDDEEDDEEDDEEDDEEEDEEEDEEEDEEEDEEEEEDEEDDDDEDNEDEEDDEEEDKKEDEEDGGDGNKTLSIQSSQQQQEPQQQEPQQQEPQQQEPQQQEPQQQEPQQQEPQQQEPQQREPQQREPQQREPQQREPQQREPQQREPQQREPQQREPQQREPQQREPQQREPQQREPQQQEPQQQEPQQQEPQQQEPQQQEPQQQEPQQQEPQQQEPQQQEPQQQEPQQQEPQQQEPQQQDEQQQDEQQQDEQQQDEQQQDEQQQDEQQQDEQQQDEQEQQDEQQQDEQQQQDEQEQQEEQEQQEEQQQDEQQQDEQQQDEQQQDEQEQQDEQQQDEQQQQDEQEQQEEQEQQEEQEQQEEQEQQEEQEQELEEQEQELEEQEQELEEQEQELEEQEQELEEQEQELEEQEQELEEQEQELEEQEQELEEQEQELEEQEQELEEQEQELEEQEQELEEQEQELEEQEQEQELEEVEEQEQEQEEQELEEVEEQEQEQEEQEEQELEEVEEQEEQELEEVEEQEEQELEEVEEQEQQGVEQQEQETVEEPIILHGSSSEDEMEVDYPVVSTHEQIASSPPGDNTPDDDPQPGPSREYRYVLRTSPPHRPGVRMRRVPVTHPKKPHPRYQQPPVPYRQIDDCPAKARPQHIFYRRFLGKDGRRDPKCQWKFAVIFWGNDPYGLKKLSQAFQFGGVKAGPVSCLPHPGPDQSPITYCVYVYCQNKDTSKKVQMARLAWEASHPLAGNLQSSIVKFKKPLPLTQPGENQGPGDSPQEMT
m5-HT2A agonist: mouse Htr2a agonists via beta-arrestin recruitment, primary screen, cell-based, luminescence. CHO-K1 mHTR2A beta-arrestin complementation; percent of 30 µM serotonin response. activation, % at 7.6 µM. 0.66% of 360,000 active;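 active = activation above a run cutoff, the mean activation of all tested compounds plus 3 SD, cut at about 14% in these data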
CTSL1 counter: Fasciola hepatica cathepsin L1 inhibitors, primary screen, counter-screen for PFM18AAP inhibitor project, biochemical, QFRET, fluorogenic peptide substrate | recombinant F. hepatica cathepsin L1, Z-Leu-Arg-MCA fluorescence | inhibition, % at 5.96 µM | 0.49% of 300,000 active;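 active = inhibition above the mean of all tested compounds plus 3 SD, set per screening campaign, cut at about 17% in these data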
HDAC3 inhib: HDAC3 deacetylase inhibitors, primary screen, biochemical, fluorescence, cell-free homogeneous. inhibition, % at 8.3 µM. recombinant HDAC3, fluorogenic peptide/trypsin coupled. Histone deacetylase 3 (Homo sapiens), O15379. 0.15% of 320,000 active; in the data active = inhibition above about 26%, passing the limit was not always enough
Numbers stand for hits; . = inactive; ? = inconclusive; / = not tested or not shown; + = active, no number. This is a sample that favours compounds with a hit; in the whole collection about 1.7% have one here.

SMILES | LANA-H2B inh | m5-HT2A agonist | CTSL1 counter | HDAC3 inhib
Cc1c(CC(=O)O)c(=O)oc2cc(OCc3ccc(Cl)cc3)ccc12 | 44 | . | . | .
CC(C)(Cc1cc(CC(C)(C)C(=O)O)cc(C(C)(C)C)c1)C(=O)O | . | . | . | .
O=C1C=C(N2CCCCC2)c2ccccc2C1=O | . | . | 92 | .
Cc1cccc(NC(=O)COC(=O)C2COc3ccccc3O2)c1C (configuration not stated) | . | . | / | .
CCN(CC)S(=O)(=O)c1ccc(N2CC(C(=O)NCCc3ccc(Cl)cc3)CC2=O)cc1 (configuration not stated) | + | . | / | .
CC1C/C(=N\NC(N)=S)c2cc(Cl)ccc2S1 (configuration not stated) | . | . | 67.5 | .
Cc1cc(C)cc(NC(=O)CCCN2C(=O)C(c3ccccc3)Oc3cccnc32)c1 (configuration not stated) | 14 | . | . | .
O=C(NCCOc1ccccc1)C1CCC(=O)N(C2CCCCCC2)C1 (configuration not stated) | . | . | . | .
Cc1ccc(S(=O)(=O)N2CCN(C(=O)n3ccnc3)CC2)cc1 | 31 | . | / | .
Cc1ccc(OC(C)C(=O)Nc2ncc(Cl)cc2Cl)c([N+](=O)[O-])n1 (configuration not stated) | . | . | / | .
O=C1NC[C@H](c2ccccc2)N(CCC23CC4CC(CC(C4)C2)C3)C1=O | . | . | . | .
O=C(Nc1ccc([N+](=O)[O-])cc1)C1C(c2ccccc2)=C1c1ccccc1 | 18 | . | . | .
COc1ccccc1-n1cnc(N)c1C(=O)c1ccccc1 | . | . | 18.8 | .
N#Cc1c(NC(=O)/C=C/C(=O)O)sc2c1CCN(Cc1ccccc1)C2 | . | . | . | .
CSc1ccc(C2=CC(=O)C[C@H](c3ccc(Cl)cc3)C2)cc1 | . | . | / | .
O=C(CNC(=O)c1ccc(Br)cc1)NCc1cccnc1 | . | . | . | .
CC(C)(C)N1C(=O)Cc2c1nc(N)c1c(N)nc(N3CCCCC3CO)c(C#N)c21 (configuration not stated) | . | . | 105 | .
CCCCc1cc(=O)oc2cc(OCC(=O)NCc3ccccn3)c(Cl)cc12 | . | . | . | .
CC(C)CN(C1CCS(=O)(=O)C1)S(=O)(=O)c1ccc(C(C)C)cc1 (configuration not stated) | . | . | . | .
CCCNC(=O)c1cc2c3ccccc3n(C)c2s1 | . | . | . | .
Cc1cc(C)n2nc[n+](C)c2n1 | 19 | . | . | .
O=C(O)c1sccc1S(=O)(=O)N1CCCCC1 | / | . | / | /
O=C(C1=NOC2(C1)C(=O)Nc1ccccc12)N1CCOCC1 (configuration not stated) | / | . | / | /
Cc1ccc(C2=NN(C(=O)CCl)C(c3cccs3)C2)o1 (configuration not stated) | . | . | 18 | .
O=C(c1ccc(F)cc1)C1CCN(Cc2ccc(F)cc2)CC1 | . | . | . | .
SMILES | LANA-H2B inh | m5-HT2A agonist | CTSL1 counter | HDAC3 inhib
COC(=O)c1ccc(OC(=O)c2cccnc2)cc1 | . | . | . | 42
CCN(CC(O)Cn1c2ccccc2c2ccccc21)S(=O)(=O)c1ccc(F)cc1 (configuration not stated) | . | . | . | 30.2
Cc1ccc(S(=O)(=O)/C(C#N)=C/c2c[nH]c3ccccc23)cc1 | 17 | . | . | .
NC(=S)N/N=C/c1c(O)c(Br)cc2oc3c(c12)CCCC3 | . | . | 22.4 | .
CCN(CC(=O)Nc1ccc(NC(C)=O)cc1)C(=O)C1CCCC1 | 102.9 | . | / | .
CCCC/C=C1/CCC(CN(C)C)C1=O (configuration not stated) | / | . | / | /
C/C=C(/C)C(=O)Nc1cccc(C2=NOC3(C2)C[C@@H](C(N)=O)N(C(=O)CC)C3)c1 (some centres not stated) | . | . | . | .
CC(=O)Oc1oc(-c2ccccc2)nc1C=Nc1ccccc1 | . | . | 26 | ?
COC(=O)CSC1=NS(=O)(=O)c2ccccc21 | . | . | . | 54.1
CCOc1ccc(NC(=O)CSc2ccc3nnc(-c4cccnc4)n3n2)cc1 | . | . | . | .
COc1ccc(NC(=O)c2cc(OC)c(OC)c(OC)c2)cc1S(=O)(=O)N1CCCCC1 | . | . | . | .
CC1=NN(c2ccccc2)C(=O)C1N=Nc1ccc(S(N)(=O)=O)cc1 (configuration not stated) | . | . | 19.5 | .
CCc1nc2ccccc2n1CC(=O)OCC(=O)N(CC(C)C)c1c(N)n(Cc2ccccc2)c(=O)[nH]c1=O | / | . | . | /
O=C(CC1C(=O)NCCN1Cc1ccccc1C(F)(F)F)NC1CCC1 (configuration not stated) | 181 | . | . | .
COCCn1c(SCC(=O)N2CCc3ccccc32)nc2c(c1=O)SC(C)C2 (configuration not stated) | 8.1 | . | . | .
COc1ccccc1OCCn1cc(/C=N/NC(N)=S)c2ccccc21 | . | . | 95 | .
Cc1ccc(C(=O)N/C(=C/c2ccco2)C(=O)OCN2C(=O)c3ccccc3C2=O)cc1 | . | . | 43.0 | .
COc1cc(/C=N/Nc2nc(N3CCCC3)nc(N3CCCC3)n2)ccc1O | . | . | . | 38
O=S1(=O)CC(N2CCN(CC3CC3)CC2)CN1CCc1ccccc1 (configuration not stated) | / | . | / | /
CCCc1cc(C(=O)Nc2ccc(C(C)=O)cc2)no1 | . | . | 16.9 | /
Cc1ccc(OCC(=O)N(C)CC(=O)Nc2ccc(Cl)c(C(F)(F)F)c2)c([N+](=O)[O-])n1 | 105 | . | / | .
Cc1ccccc1-c1cc2c(nn1)-c1ccccc1C2=O | . | . | 71.2 | .
O=c1c2ccccc2ncn1-c1cccc(Br)c1 | . | . | . | .
C=CCn1c(SCc2ccc(C(=O)NCCO)cc2)nc2sc(C)c(C)c2c1=O | 23 | . | . | .
COC(=O)c1nnn(-c2nonc2N)c1COc1ccc(C=O)cc1OC | . | . | . | .
CCNC(=O)C1(C)CCN(C(=O)c2cccc(OC(C)=O)c2C)C1 (configuration not stated) | / | . | / | /
Cc1ccc(S(=O)(=O)Oc2ccccc2/C=N/N=C(N)N)cc1 | 38.0 | . | . | .
Cn1c(=O)c(C(=O)NNC(=O)c2ccccc2Br)c(O)c2ccccc21 | . | . | . | .
O=C1N[C@H](Cc2ccccc2)COC(=O)[C@@H](Cc2ccc(F)cc2)CC/C=C/C[C@H]1CC(=O)N(CCO)Cc1ccccc1 | . | . | / | 29
COc1nc(N)nc(NC(=O)c2cccs2)c1N=O | . | . | 50 | .
